Laboratory results reported in PubChem BioAssay (Tox21).
Values joined by “and” are separate entries in the source; they are usually repeats but may differ in a detail not shown here. Equal entries are not always repeated. Results filed as inconclusive are left out. Where a call stands in place of a potency, no number is given. Unmarked numbers belong to inactive results. Active and inactive are the calls of the source. Calls follow the shape of the dose curve; as a rule, active = well fitted curve in the direction sought with a large enough effect in the repeat runs; inconclusive = weak or mixed curves; inactive = no such curve, though single readings can be large; an effect the other way counts as inactive or inconclusive.

Experiment: qHTS assay to identify small molecule antagonists of the retinoid acid receptor (RAR) signaling pathway - cell viability counter screen (AID 1159551); also: nearly all actives have a fitted effect of over 35% in size
Conditions: C3RL4 cells viability, ATP luminescence (CellTiter-Glo), 6 h; series mostly up to 92.4 µM; activity change, negative = cytotoxicity: at the top concentration
In short: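 C3RL4 cells were seeded overnight at 37 C, then treated with compounds plus 1 uM (final) retinol for 6 h at 37 C. Viability was read as ATP by CellTiter-Glo luminescence after 30 min at room temperature.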

| Structure (SMILES) | Potency | activity change, negative = cytotoxicity [%] |
| --- | --- | --- |
| CCCCOCCOC(C)=O | inactive | – |
| CCOP(=S)(OCC)OP(=S)(OCC)OCC | inactive | – |
| Cc1cccc(N=Nc2ccc(N(C)C)cc2)c1 | inactive | – |
| COc1ccc(C=O)cc1OC | inactive | – |
| CC(C)(C#N)N=NC(C)(C)C#N | inactive | – |
| CC1CC(=O)O1 (stereo not given) | inactive | – |
| CS(=O)(=O)NC(=O)c1cc(Oc2ccc(C(F)(F)F)cc2Cl)ccc1[N+](=O)[O-] | inactive | – |
| CC(C)(c1ccc(OCC2CO2)cc1)c1ccc(OCC2CO2)cc1 (stereo not given) | inactive | – |
| [CH3][Sn]([Cl])([Cl])[Cl] | inactive | – |
| CCOP(=O)(OCC)OCC | inactive | – |
| COP(=S)(OC)SCn1nnc2ccccc2c1=O | inactive | – |
| CC1=C(C(=O)Nc2ccccc2)SCCO1 | inactive | – |
| CC[n+]1c(-c2ccccc2)c2cc(N)ccc2c2ccc(N)cc21 | inactive | – |
| O=C(O)CF | inactive | – |
| CSc1nc(NC(C)C)nc(NC(C)C)n1 | inactive | – |
| CCCCSP(=O)(SCCCC)SCCCC | inactive | – |
| c1ccc2c(c1)Nc1ccccc1S2 | inactive | – |
| CC(C)=CC1C(C(=O)OCc2cccc(Oc3ccccc3)c2)C1(C)C (stereo not given) | inactive | – |
| Cc1cc(Cl)ccc1N=CN(C)C | inactive | – |

| Structure (SMILES) | Potency | activity change, negative = cytotoxicity [%] |
| --- | --- | --- |
| CCCCOC(=O)COC(=O)c1ccccc1C(=O)OCCCC | inactive | – |
| COC(=O)Nc1nc2ccccc2[nH]1 | inactive | – |
| Clc1ccc(C(Cl)(Cl)Cl)cc1 | inactive | – |
| O=NN1CCOCC1 | inactive | – |
| CC1(C)C(C(=O)OC(C#N)c2cccc(Oc3ccccc3)c2)C1(C)C (stereo not given) | inactive | – |
| C=CC(Cl)CCl (stereo not given) | inactive | – |
| CCC/C=N/O | inactive | – |
| Clc1cccc(C(Cl)(Cl)Cl)n1 | inactive | – |
| CCCCCCCCCc1ccc(O)cc1 | inactive | – |
| CC(C)Nc1nc(Cl)nc(NC(C)C)n1 | inactive | – |
| Nc1ccc2ccccc2c1 | inactive | – |
| O=C(O)c1nn(Cc2ccc(Cl)cc2Cl)c2ccccc12 | inactive | – |
| Nc1ncn[nH]1 | inactive | – |
| CNC(=S)S | inactive | – |
| O=[N+]([O-])c1ccc(Nc2ccccc2)cc1 | – | -7.37 |
| O=S(=O)(O)C(F)(F)C(F)(F)C(F)(F)C(F)(F)C(F)(F)C(F)(F)C(F)(F)C(F)(F)F | inactive | – |
| Brc1ccc(Br)cc1 | inactive | – |
| C=C(C)C#N | inactive | – |
| O=C1CCCO1 | inactive | – |

Experiment: qHTS assay to identify small molecule antagonists of the retinoic acid receptor (RAR) signaling pathway (AID 1159552; also: nearly all actives have a fitted effect of over 50% in size; also: potency is read from the fitted curve at half-maximal effect)
Conditions: C3RL4 RARE luciferase reporter, retinol-stimulated, 6 h; series mostly up to 92.4 µM; activity, negative = inhibition: at the top concentration
In short: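 Cells of the C3RL4 line were seeded, incubated overnight, then dosed with compounds in DMSO followed immediately by retinol (1 uM final). Six hours later luciferase detection reagent went in; signal was measured after 30 min at RT.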

| Structure (SMILES) | Potency | activity, negative = inhibition [%] |
| --- | --- | --- |
| CCOP(=S)(OCC)OP(=S)(OCC)OCC | inactive | – |
| Cc1cccc(N=Nc2ccc(N(C)C)cc2)c1 | inactive | – |
| COc1ccc(C=O)cc1OC | inactive | – |
| CC(C)(C#N)N=NC(C)(C)C#N | inactive | – |
| CC1CC(=O)O1 (stereo not given) | inactive | – |
| CS(=O)(=O)NC(=O)c1cc(Oc2ccc(C(F)(F)F)cc2Cl)ccc1[N+](=O)[O-] | inactive | – |
| CC(C)(c1ccc(OCC2CO2)cc1)c1ccc(OCC2CO2)cc1 (stereo not given) | – | -2.92 |
| [CH3][Sn]([Cl])([Cl])[Cl] | inactive | – |
| CCOP(=O)(OCC)OCC | inactive | – |
| COP(=S)(OC)SCn1nnc2ccccc2c1=O | 60 µM (active) | – |
| CC1=C(C(=O)Nc2ccccc2)SCCO1 | inactive | – |
| CSc1nc(NC(C)C)nc(NC(C)C)n1 | – | -6.48 |
| CCCCSP(=O)(SCCCC)SCCCC | inactive | – |
| c1ccc2c(c1)Nc1ccccc1S2 | inactive | – |
| CC(C)=CC1C(C(=O)OCc2cccc(Oc3ccccc3)c2)C1(C)C (stereo not given) | inactive | – |
| CCCCOC(=O)COC(=O)c1ccccc1C(=O)OCCCC | inactive | – |
| COC(=O)Nc1nc2ccccc2[nH]1 | inactive | – |
| Clc1ccc(C(Cl)(Cl)Cl)cc1 | inactive | – |
| O=NN1CCOCC1 | inactive | – |
| CC1(C)C(C(=O)OC(C#N)c2cccc(Oc3ccccc3)c2)C1(C)C (stereo not given) | inactive | – |
| C=CC(Cl)CCl (stereo not given) | inactive | – |
| CCCCCCCCCc1ccc(O)cc1 | inactive | – |
| Nc1ccc2ccccc2c1 | inactive | – |
| O=C(O)c1nn(Cc2ccc(Cl)cc2Cl)c2ccccc12 | inactive | – |
| Nc1ncn[nH]1 | – | 14 |
| O=[N+]([O-])c1ccc(Nc2ccccc2)cc1 | – | -3.85 |
| Brc1ccc(Br)cc1 | inactive | – |
| C=C(C)C#N | inactive | – |
| O=C1CCCO1 | inactive | – |

Experiment: qHTS assay to identify small molecule agonists of the retinoic acid receptor (RAR) signaling pathway (AID 1159553); also: potency is read from the fitted curve at half-maximal effect
Conditions: C3RL4 RARE luciferase reporter, agonist, 6 h; activation: at 73.3 µM (top of the series) unless noted
In short: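 C3RL4 cells carrying a RARE luciferase reporter were plated overnight at 37 C, then exposed to compounds in DMSO for 6 hr at 37 C and 5% CO2. Luminescence was read 30 min after luciferase reagent addition at room temperature.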

| Structure (SMILES) | activation | Potency |
| --- | --- | --- |
| CCOP(=S)(OCC)OP(=S)(OCC)OCC | 0.676% [at 94.8 µM] | – |
| Cc1cccc(N=Nc2ccc(N(C)C)cc2)c1 | – | 69.8 nM (active) and 34.4 µM (active) |
| COc1ccc(C=O)cc1OC | -6.5% | – |
| CC(C)(C#N)N=NC(C)(C)C#N | – | inactive |
| CC1CC(=O)O1 (stereo not given) | – | inactive |
| CS(=O)(=O)NC(=O)c1cc(Oc2ccc(C(F)(F)F)cc2Cl)ccc1[N+](=O)[O-] | – | inactive |
| CC(C)(c1ccc(OCC2CO2)cc1)c1ccc(OCC2CO2)cc1 (stereo not given) | – | inactive |
| [CH3][Sn]([Cl])([Cl])[Cl] | – | inactive |
| CCOP(=O)(OCC)OCC | – | inactive |
| CC1=C(C(=O)Nc2ccccc2)SCCO1 | – | 15.6 µM (active) |
| CSc1nc(NC(C)C)nc(NC(C)C)n1 | – | inactive |
| CCCCSP(=O)(SCCCC)SCCCC | – | inactive |
| c1ccc2c(c1)Nc1ccccc1S2 | – | inactive |
| CC(C)=CC1C(C(=O)OCc2cccc(Oc3ccccc3)c2)C1(C)C (stereo not given) | – | inactive |
| CCCCOC(=O)COC(=O)c1ccccc1C(=O)OCCCC | – | inactive |
| COC(=O)Nc1nc2ccccc2[nH]1 | 7.74% | – |
| Clc1ccc(C(Cl)(Cl)Cl)cc1 | 3.71% | – |
| O=NN1CCOCC1 | – | inactive |
| CC1(C)C(C(=O)OC(C#N)c2cccc(Oc3ccccc3)c2)C1(C)C (stereo not given) | – | inactive |
| C=CC(Cl)CCl (stereo not given) | – | inactive |
| CCCCCCCCCc1ccc(O)cc1 | – | 19.5 µM (active) |
| Nc1ccc2ccccc2c1 | – | 33.2 µM (active) |
| O=C(O)c1nn(Cc2ccc(Cl)cc2Cl)c2ccccc12 | – | inactive |
| Nc1ncn[nH]1 | – | inactive |
| O=[N+]([O-])c1ccc(Nc2ccccc2)cc1 | 0.696% [at 94.8 µM] | – |
| Brc1ccc(Br)cc1 | -0.637% | – |
| C=C(C)C#N | – | inactive |
| O=C1CCCO1 | 0.0498% | – |
